Holding throughout (assay): Primary qHTS to identify gynecologic anti-cancer compounds using libraries of approved drugs and bioactive compounds (AID 1345084); also: nearly all actives have a fitted effect of over 55% in size
On the technique in general: qHTS replaces the single test concentration by a dilution series.

One assay deals with C33A. As to conditions: Gynecologic cancer cell panel viability, ATPlite luminescence, 48 h; series mostly up to 57.5 µM. The essentials: (§1)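 48 h compound exposure at 37 C, 5% CO2; five-point qHTS. ATPlite luminescence readout of cell ATP.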
(In general: ATP-based viability assays read luminescence as a measure of living cells.)

The next assay relates to CASKI. The note with it: Gynecologic cancer cell panel viability, ATPlite luminescence, 48 h; series mostly up to 57.5 µM. The essentials:
as §1

The subject of another assay is Es-2. The note with it: Gynecologic cancer cell panel viability, ATPlite luminescence, 48 h; series mostly up to 57.5 µM. The essentials:
as §1

For the next assay, the system named is HeLa. The note with it: Gynecologic cancer cell panel viability, ATPlite luminescence, 48 h; series mostly up to 57.5 µM. The essentials:
as §1

In another assay the test system is Hek293T. As to conditions: Gynecologic cancer cell panel viability, ATPlite luminescence, 48 h, control line for the selectivity index; series mostly up to 57.5 µM. In a few lines: as §1
Another assay deals with JEG-3. The note with it: Gynecologic cancer cell panel viability, ATPlite luminescence, 48 h; series mostly up to 57.5 µM. The essentials: as §1
The next assay deals with OV90. The note with it: Gynecologic cancer cell panel viability, ATPlite luminescence, 48 h; series mostly up to 57.5 µM. In a few lines: as §1
The next assay deals with SKOV3. As to conditions: Gynecologic cancer cell panel viability, ATPlite luminescence, 48 h; series mostly up to 57.5 µM. The essentials:
as §1

The subject of the next assay is Tov112D. As to conditions: Gynecologic cancer cell panel viability, ATPlite luminescence, 48 h; series mostly up to 57.5 µM. In a few lines: as §1
For a further assay, the system named is Tov-21-G. As to conditions: Gynecologic cancer cell panel viability, ATPlite luminescence, 48 h; series mostly up to 57.5 µM. In a few lines: as §1
For the next assay, the system named is PA-1. The note with it: Gynecologic cancer cell panel viability, ATPlite luminescence, 48 h; series mostly up to 57.5 µM. The essentials:
as §1

Results filed as inconclusive are left out. A number with no mark means an inactive call. Active and inactive are the calls of the source. Calls follow the shape of the dose curve; as a rule, active = well fitted cell-killing curve with a large enough effect; inconclusive = small, poorly fitted or top-dose-only effect, or effect the other way; inactive = flat fitted curve, though single readings scatter.
% is scaled to controls: 0 for no effect and ±100 for the full control effect; potency is read from the fitted curve at half-maximal effect.

As for `COc1ccc(C(=O)O[C@H]2C=COC=C3C=C4C(=O)N(C)C(=S)C(=O)N4[C@@H]32)cc1Oc1cc(C=O)ccc1O`, the Potency result with C33A, with CASKI, with Es-2, in the assay on HeLa, in the assay with Hek293T and with JEG-3 was “inactive” each time. Further, the Potency result in the assay on OV90, in the assay with SKOV3 and in the assay with Tov112D was “inactive” in each case.
In the case of `CC(C)CCCCC(=O)N[C@@H](CO)C(=O)N[C@@H](CC(C)C)C(=O)[C@@]1(CO)CO1`, the Potency entry in the assay with C33A, with CASKI, with Es-2, with HeLa, in the assay with Hek293T and in the assay with JEG-3 was “inactive” in each case. The Potency result with OV90, in the assay with SKOV3 and in the assay on Tov112D was “inactive” in each case.
Consider `O=C(NC1(c2ccccc2)CC1)c1c(CN2CCC(N3CCCCC3)CC2)c(-c2cccc(C(F)(F)F)c2)nc2cc(Br)ccc12`, for which the Potency result in the assay on C33A, with CASKI, in the assay on Es-2, in the assay with HeLa, in the assay with JEG-3 and in the assay on SKOV3 was “inactive” throughout. Besides, the Potency entry in the assay with Tov-21-G and with Tov112D was “inactive” throughout. Moreover, the Potency in the assay with OV90 is 17.8 µM (active).
Take `Cc1cn(CCN2CCN(c3ccccc3-c3cc(C#N)cc(C(=O)NCCCN4CCCC4)c3)CC2)c2ccccc12`: the Potency result with C33A, with CASKI, in the assay with Es-2, with HeLa, in the assay with Hek293T and in the assay on JEG-3 was “inactive” throughout. The Potency result with PA-1, with SKOV3, in the assay with Tov-21-G and in the assay on Tov112D was “inactive” in each case.
With `COc1ccc2cc3c(NC(=O)c4ccco4)nn(C)c3nc2c1`, the Potency result in the assay on C33A, in the assay on CASKI, in the assay on Es-2, in the assay with HeLa, with Hek293T and in the assay on JEG-3 was “inactive” each time. Besides, the Potency result with PA-1, in the assay on Tov-21-G and in the assay on Tov112D was “inactive” each time.
`C[C@H](Oc1cc(-c2cnn(C3CCNCC3)c2)cnc1N)c1c(Cl)ccc(F)c1Cl`: the Potency entry in the assay with C33A, in the assay with CASKI, in the assay on Es-2, with HeLa, with Hek293T and with JEG-3 was “inactive” in each case. Besides, the Potency result in the assay with Tov112D was “inactive”.
As to `N#Cc1ccc(-c2ccc(S(=O)(=O)Nc3cccc(N)n3)cc2)cc1`, the Potency entry in the assay on C33A, in the assay on CASKI, in the assay on Es-2, with HeLa, with JEG-3 and in the assay with OV90 was “inactive” in each case. For the same compound, the Potency entry with PA-1, with Tov-21-G and with Tov112D was “inactive” in each case.
In the case of `CCCc1cc(C)[nH]c(=O)c1CNC(=O)c1cc(-c2ccc(N3CCN(C(C)C)CC3)nc2)cc2c1cnn2C(C)C`, the Potency result in the assay on C33A, in the assay on CASKI, in the assay on Es-2, in the assay on HeLa, in the assay with Hek293T and with Tov-21-G was “inactive” in each case. In the assay with Tov112D, the Potency entry was “inactive”.
In the case of `C/C=C(/C)C(=O)O[C@H]1[C@H](OC(=O)/C(C)=C\C)[C@@]23C(CC1(C)C)[C@]1(CCC4[C@@]5(C)CC[C@H](O[C@@H]6O[C@H](C(=O)O)[C@@H](O)[C@H](O[C@@H]7O[C@H](CO)[C@H](O)[C@H](O)[C@H]7O[C@@H]7O[C@@H](C)[C@H](O)[C@@H](O)[C@H]7O[C@@H]7OC[C@@H](O)[C@H](O)[C@H]7O)[C@H]6O[C@@H]6O[C@H](CO)[C@H](O)[C@H](O)[C@H]6O)C(C)(C)C5CC[C@@]4(C)[C@]1(C)C[C@H]2O)O[C@H]3O` (stereo partly specified), the activity change, negative = cytotoxicity in the assay with C33A is -26.4% [at 6.55 µM]; in the assay with CASKI it was -8.52% [at 6.55 µM]; in the assay with Es-2, 0.581% [at 6.55 µM]; with HeLa, 16.8% [at 6.55 µM]; in the assay with Tov112D, -22.5% [at 6.55 µM].
Regarding `COc1ccc(N(C(=O)Nc2c(C)cccc2C)c2cc(Nc3ccc(N4CCN(C)CC4)cc3)ncn2)c(OC)c1`, the Potency result in the assay with C33A, with CASKI, with Es-2, in the assay on HeLa, in the assay with JEG-3 and with Tov112D was “inactive” throughout. Moreover, the Potency in the assay with SKOV3 is 25.1 µM (active); in the assay with Tov-21-G, 12.6 µM (active).
As for `NC(=O)N1CCC(CC(=O)N2CCC(C3c4ncc(Br)cc4CCc4cc(Cl)cc(Br)c43)CC2)CC1` (stereo unspecified), the Potency entry in the assay on C33A, with CASKI, with Es-2, in the assay on HeLa, in the assay with JEG-3 and with PA-1 was “inactive” in each case. Besides, the Potency result with SKOV3 and in the assay with Tov-21-G was “inactive” throughout.
Take `COc1cc2c(cc1OC)CN(C(=O)/C=C/c1c(-c3ccccc3)n(C)c3ncccc13)CC2`: the Potency entry with C33A, in the assay with CASKI, in the assay with Es-2, with HeLa, with JEG-3 and with OV90 was “inactive” throughout. Moreover, the Potency entry in the assay with PA-1 and with Tov112D was “inactive” throughout.
With `COc1cc2ncc(-c3ccccc3)nc2cc1OC`, the Potency entry in the assay with C33A, in the assay on CASKI, with Es-2, with Hek293T, in the assay with JEG-3 and with OV90 was “inactive” throughout. The Potency result in the assay on Tov112D is “inactive”. Also, in the assay with HeLa, the Potency was 3.55 µM (active).
Turning to `COc1cc(N2CCOCC2)ccc1NC(=O)c1csc(-c2cccnc2)n1`, the Potency result in the assay on C33A, with CASKI, with Es-2, in the assay on HeLa, in the assay with Hek293T and in the assay with JEG-3 was “inactive” in each case. For the same compound, the Potency result in the assay on Tov112D was “inactive”.
Take `C=C1CC2OC(=O)C(=C)C2C(OC(=O)/C(C)=C\C)CC2(C)OC1=CC2=O` (stereo unspecified): the Potency was 11.2 µM (active) in the assay with C33A, 10 µM (active) with Es-2, 11.2 µM (active) in the assay with SKOV3 and 11.2 µM (active) in the assay with Tov-21-G. Also, the Potency entry in the assay on CASKI, in the assay on HeLa, in the assay with OV90 and in the assay with Tov112D was “inactive” throughout.
As for `CCC(CC)(NC(=O)C(C)C)C(=O)N[C@@H](CCCN=C(N)N)C(=O)NC1(C(=O)NC(c2ccc(F)cc2)c2ccc(F)cc2)CCCC1`, the Potency entry in the assay on C33A, with CASKI, with Es-2, in the assay on HeLa, in the assay with Hek293T and in the assay on JEG-3 was “inactive” throughout. Also, the Potency result in the assay with PA-1, in the assay with SKOV3, in the assay with Tov-21-G and in the assay with Tov112D was “inactive” in each case.
`C/C=C\NC(=O)C1NC(=O)C(CC(N)=O)NC(=O)C(NC(=O)C(=O)C(C)CC)Cc2ccc(O)c(c2)-c2cccc3c2NC(=O)C3(O)C1O` (stereo unspecified): the Potency result in the assay on C33A, in the assay on CASKI, with Es-2, in the assay on HeLa, in the assay on Hek293T and in the assay on JEG-3 was “inactive” in each case. The Potency entry in the assay with OV90, in the assay on SKOV3 and in the assay on Tov112D was “inactive” in each case. In addition, the Potency in the assay on Tov-21-G was 4.47 µM (active).
For the compound `CCC(C)CNCC(=O)N1CCc2sccc2C1COc1cccc(C)c1` (stereo unspecified), the Potency entry in the assay on C33A, with CASKI, in the assay with Es-2, in the assay with HeLa, in the assay on Hek293T and with JEG-3 was “inactive” throughout. The Potency entry in the assay on PA-1, with SKOV3, in the assay with Tov-21-G and in the assay on Tov112D was “inactive” each time.
`CC1(C)CC[C@]2(C(=O)O[C@@H]3O[C@H](CO)[C@@H](O)[C@H](O)[C@H]3O)CC[C@]3(C)C(=CCC4[C@@]5(C)CC[C@H](O[C@@H]6O[C@H](C(=O)O)[C@H](O)[C@H](O)[C@H]6O)C(C)(C)C5CC[C@]43C)[C@@H]2C1` (stereo partly specified): the Potency result in the assay with C33A, in the assay with CASKI, with Es-2, in the assay on HeLa, with Hek293T and with JEG-3 was “inactive” each time. For the same compound, the Potency entry with OV90, in the assay with SKOV3 and with Tov112D was “inactive” in each case.
Turning to `CC(=O)NCc1cccc(OC[C@@H](O)CNCCc2ccc(NS(=O)(=O)c3ccccc3)cc2)c1`, the Potency result in the assay on C33A, with CASKI, in the assay with Es-2, in the assay on HeLa, with Hek293T and in the assay on JEG-3 was “inactive” throughout. Moreover, the Potency entry in the assay on PA-1, in the assay with Tov-21-G and in the assay with Tov112D was “inactive” throughout.
For the compound `CN(C)CCN(Cc1ccccc1)C(=O)c1cc(-c2ccc(F)cc2)n2nc(C(C)(C)C)cc2n1`, the Potency entry in the assay on C33A, with CASKI, in the assay on Es-2, with HeLa, in the assay with Hek293T and in the assay on JEG-3 was “inactive” throughout. Also, the Potency entry in the assay with Tov-21-G and in the assay on Tov112D was “inactive” in each case.
Consider `CCOc1cc(C(C)(C)C)ccc1C1=NC(C)(c2ccc(Cl)cc2)C(C)(c2ccc(Cl)cc2)N1C(=O)N1CCN(CCCS(C)(=O)=O)CC1` (stereo unspecified), for which the Potency result in the assay on C33A, with Es-2, with HeLa, in the assay with Hek293T, with JEG-3 and with OV90 was “inactive” throughout. Besides, the Potency result in the assay with SKOV3 was “inactive”. Moreover, the Potency in the assay with PA-1 is 6.31 µM (active); with Tov-21-G, 15.8 µM (active).

Source of the values: PubChem BioAssay (NCATS).
